Experimental findings from PubChem BioAssay AID1456 (Vanderbilt High Throughput Screening Facility, 2008) are described below.

The whole screen tested about 190,000 compounds, of which about 4,100 (2.2%) were called active. The sample holds actives, similar compounds and a random draw of the others, so the mix is not that of the screen. Unmarked numbers belong to inactive results.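 Rule for the calls: active = thallium flux slope and its plate-corrected score both differing from the plate sample mean at a set confidence after two filtering rounds, in either direction; inactive = the rest.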

Solute carrier family 12 member 5 (Homo sapiens), sequence (Q9H2X9 whole entry, looked up): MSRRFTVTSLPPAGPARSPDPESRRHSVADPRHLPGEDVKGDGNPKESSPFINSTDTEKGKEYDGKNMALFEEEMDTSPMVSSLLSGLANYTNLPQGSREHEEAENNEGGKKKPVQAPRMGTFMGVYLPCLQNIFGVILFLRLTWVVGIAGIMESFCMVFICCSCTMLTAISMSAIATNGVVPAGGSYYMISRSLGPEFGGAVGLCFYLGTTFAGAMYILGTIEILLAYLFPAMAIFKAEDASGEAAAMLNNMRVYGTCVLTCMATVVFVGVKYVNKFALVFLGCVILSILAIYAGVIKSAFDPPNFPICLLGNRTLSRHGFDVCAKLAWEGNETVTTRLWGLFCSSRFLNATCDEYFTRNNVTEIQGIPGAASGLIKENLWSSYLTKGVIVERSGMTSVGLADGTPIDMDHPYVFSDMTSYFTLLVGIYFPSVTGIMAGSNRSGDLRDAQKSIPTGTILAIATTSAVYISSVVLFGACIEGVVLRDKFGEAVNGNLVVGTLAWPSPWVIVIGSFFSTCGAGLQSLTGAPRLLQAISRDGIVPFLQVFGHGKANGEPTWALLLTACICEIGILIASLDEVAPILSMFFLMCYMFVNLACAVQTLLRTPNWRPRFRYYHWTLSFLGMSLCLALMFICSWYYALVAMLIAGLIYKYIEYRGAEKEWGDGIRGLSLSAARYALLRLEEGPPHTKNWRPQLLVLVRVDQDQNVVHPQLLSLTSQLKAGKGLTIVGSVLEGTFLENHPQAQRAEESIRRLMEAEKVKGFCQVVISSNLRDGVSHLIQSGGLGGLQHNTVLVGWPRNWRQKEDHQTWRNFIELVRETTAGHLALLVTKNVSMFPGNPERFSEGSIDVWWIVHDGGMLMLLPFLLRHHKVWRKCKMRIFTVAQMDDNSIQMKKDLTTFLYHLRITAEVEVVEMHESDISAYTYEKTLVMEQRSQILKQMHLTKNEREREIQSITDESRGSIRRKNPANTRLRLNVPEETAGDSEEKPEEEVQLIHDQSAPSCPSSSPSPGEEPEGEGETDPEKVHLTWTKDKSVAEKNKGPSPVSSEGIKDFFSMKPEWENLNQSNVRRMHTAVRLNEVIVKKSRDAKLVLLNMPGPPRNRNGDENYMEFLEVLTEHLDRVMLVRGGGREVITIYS

This assay has as its target Solute carrier family 12 member 5 (Homo sapiens) (UniProt Q9H2X9). As to the kind of experiment: KCC2 cotransporter modulators, thallium flux, primary screen, cell-based, HEK293 KCC2, FluoZin-2 fluorescence, MLSMR (AID 1456).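 Note: slope of fluorescence scaled to starting intensity during 10 to 20 s after thallium.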 The note with it: KCC2 cells, thallium flux FluoZin-2 fluorescence; at 10 µM.
With `Cc1ccccc1NC(=O)c1ccccc1`, the B-score of Tl+ flux slope (higher = more flux/activation; lower = inhibition) is 0.272. Regarding `CC(CNS(=O)(=O)c1ccc(Br)cc1)CN(C)C` (stereo not given), the B-score of Tl+ flux slope (higher = more flux/activation; lower = inhibition) was 0.781.

Regarding `CCN(CC)S(=O)(=O)c1cccc(-c2n[nH]c(=S)n2/N=C/c2ccc(C(=O)OC)cc2)c1`, the B-score of Tl+ flux slope (higher = more flux/activation; lower = inhibition) is 2.87 (active). Next, `CC1CCN(c2c(NCc3ccc(C(=O)NCc4ccccc4)cc3)c(=O)c2=O)CC1`: -1.1; `CC1CC(C)(C)n2c(O)c(N=NC(N)=S)c3cccc1c32` (stereo not given): 24.8 (active). Turning to `COc1ccccc1P(=O)(c1ccccc1)c1ccccc1NC(C)=O` (stereo not given), the B-score of Tl+ flux slope (higher = more flux/activation; lower = inhibition) is 0.0591. Next, `O=C(NCc1ccc(F)cc1)C1CCC(CNc2c(N3CCOCC3)c(=O)c2=O)CC1` (stereo not given): 1.21; `Cc1ccccc1N/N=C/c1ccc(N2CCOCC2)cc1`: 3.06 (active); `C/C(=N/NC(=O)CN1CCN(S(=O)(=O)c2ccc(Br)cc2)CC1)c1ccncc1`: 0.498. Next, `Cc1cc(C(=O)OCC(=O)Nc2nccs2)c2ccccc2n1`: -0.12; `Cc1cc(F)ccc1NC(=O)C(C)n1c2ccccc2c2nc(=O)cc(C)n21` (stereo not given): -0.013; `Cc1cccc(NC(=O)NC(=S)NC(=O)c2ccccc2)c1`: 16.4 (active). Next, `CCCCCC(=O)Nc1ccc(C(=O)N/N=C/c2ccc([N+](=O)[O-])cc2)cc1`: -0.55; `COc1ccc(CCNC(=O)CSc2nc3[nH]ncc3c(=O)n2-c2cccc(C(F)(F)F)c2)cc1OC`: 1.1. Take `O=c1[nH]n(-c2cccc(Cl)c2)c2ncccc12`: the B-score of Tl+ flux slope (higher = more flux/activation; lower = inhibition) was 0.268. For `CN(C)S(=O)(=O)c1ccc(Cl)c(NC(=O)COC(=O)CC(NC(N)=O)c2ccc(Cl)cc2)c1` (stereo not given) the value was -0.372; for `Nc1nc(Sc2ncccc2[N+](=O)[O-])n[nH]1`, -0.977. With `Cc1cc2[nH]ncc2cc1NC(=S)NC(=O)c1ccccc1`, the B-score of Tl+ flux slope (higher = more flux/activation; lower = inhibition) is 0.179.

Consider `Cn1nnc(NC(=S)NC(=O)c2ccccc2)n1`, for which the B-score of Tl+ flux slope (higher = more flux/activation; lower = inhibition) was 0.462. Next, `Cc1cccc(NC(=S)Nc2ccc(Br)cc2)c1`: 0.311; `Cc1cc(-c2n[nH]c(=S)n2/N=C/c2ccco2)n[nH]1`: -0.111; `COC(=O)C1=C(C(=O)OC)C(c2cc([N+](=O)[O-])ccc2O)c2sc(=O)[nH]c2S1` (stereo not given): -0.169. Next, `CSc1ncnc2sc(C)c(C)c12`: 8.38 (active); `O=C(O)CCC(=O)Nc1nc2ccc([N+](=O)[O-])cc2s1`: -0.905; `CCCNc1ncnc2sc(C)c(C)c12`: -0.897.

As to `CCn1c(CSCc2c(Cl)cccc2Cl)n[nH]c1=S`, the B-score of Tl+ flux slope (higher = more flux/activation; lower = inhibition) was -0.136. For `CCC(C)(C)NC(=O)C(c1ccc(O)cc1)N(C(=O)Cn1nnc2ccccc21)c1ccc(NC(C)=O)cc1` (stereo not given) the value was 1.51. Next, `COc1ccc(C(=O)NN(C)c2nc(-c3ccccc3)cc(C)c2S(C)(=O)=O)cc1`: -2.92 (active). Regarding `CC(=O)NC(=S)Nc1ccc(NC(=O)c2cccnc2)cc1`, the B-score of Tl+ flux slope (higher = more flux/activation; lower = inhibition) was 1.03. As for `CC(=O)NCc1ccc(S(=O)(=O)NC2CCN(Cc3ccccc3)CC2)cc1`, the B-score of Tl+ flux slope (higher = more flux/activation; lower = inhibition) was -1.54. Next, `O=C(NN1C(=O)C2C(C1=O)C1C=CC2C12CC2)c1ccccc1Cl` (stereo not given): 0.716; `COC(=O)c1sccc1NC(=O)CSc1ccccc1NS(=O)(=O)c1cc(Cl)ccc1Cl`: 18.4 (active). Next, `CCNC(=S)NNC(=O)Cc1ccccc1`: 0.737. `COC(=O)CSc1ncnc2c1cnn2-c1ccc(C)cc1C`: the B-score of Tl+ flux slope (higher = more flux/activation; lower = inhibition) was 0.528. For `COc1ccc(-n2cnnc2SCC(=O)Nc2cccc([N+](=O)[O-])c2)cc1` the value was 0.774; for `CN(C)c1nc(=Nc2cccc(Cl)c2)ss1`, 87 (active).

On to `Cc1nnc(SCC(=O)N2CCc3ccccc32)n1-c1ccccc1`, for which the B-score of Tl+ flux slope (higher = more flux/activation; lower = inhibition) was 0.58. Next, `O=C(CSc1nnc(-c2cccs2)n1-c1ccccc1)N1CCN(C(=O)c2ccco2)CC1`: 0.0437; `CCc1nnc(NC(=O)CSc2nc3c(c(=O)n2-c2ccccc2OC)SCC3)s1`: -2.34. Next, `Cc1nnc(SC(C(=O)Nc2cc(Cl)cc(Cl)c2)c2ccccc2)[nH]c1=O` (stereo not given): -4.12 (active); `COC(=O)c1cc2occc2n1Cc1nc(-c2ccccc2C)oc1C`: 0.574; `O=C(OCN1C(=O)c2ccccc2C1=O)/C(=C\c1ccco1)NC(=O)c1ccccc1`: 0.982. For `COc1ccc(/C=C/C(=O)Nc2ccc(C)cc2)cc1S(=O)(=O)N1CCOCC1` the value was 0.752. For the compound `COc1cccc(NC(=O)C(Sc2nnnn2C)c2ccccc2)c1` (stereo not given), the B-score of Tl+ flux slope (higher = more flux/activation; lower = inhibition) was -0.113. Next, `Cn1nc(C(F)(F)F)cc1C(=O)O`: 1.56. As for `C/C=N/N(c1ccccc1)c1ccccc1`, the B-score of Tl+ flux slope (higher = more flux/activation; lower = inhibition) is 0.121. As to `CC(=O)Nc1ccc(C(=O)/C=C/c2ccc[nH]2)cc1`, the B-score of Tl+ flux slope (higher = more flux/activation; lower = inhibition) is 0.0206.

As to `COc1ccc(OC)c2sc(NC(=O)C3COc4ccccc4O3)nc12` (stereo not given), the B-score of Tl+ flux slope (higher = more flux/activation; lower = inhibition) is -1.33. In the case of `COc1ccc(-c2onc(C)c2-c2ccc3c(c2)OCCO3)c(O)c1`, the B-score of Tl+ flux slope (higher = more flux/activation; lower = inhibition) was 0.0687. For `C/C(=N/NC(=S)Nc1ccccc1)c1ccc2c(c1)OCO2` the value was 17.1 (active).

Consider `O=C(CSc1nc2ccccc2o1)N/N=C/c1ccccc1C(=O)O`, for which the B-score of Tl+ flux slope (higher = more flux/activation; lower = inhibition) was 0.867. Next, `CCC1(C)Cc2c(sc3nc4n(c(=O)c23)CCCS4)CO1` (stereo not given): -0.0542; `COc1cccc(NC(=O)c2ccc(S(=O)(=O)N(C)C)cc2)c1`: 1.09; `COc1ccc(OCC(=O)N2CCN(C(=O)COc3ccccc3)CC2)cc1`: -0.137. Next, `COc1ccc(/C=N/n2nnnc2N)cc1OC`: 0.513; `O=C(CNCc1cccs1)Nc1cc(S(=O)(=O)N2CCCC2)ccc1Cl`: -3.68 (active); `O=C(O)c1ccc(/C=N/Nc2nc(N3CCCCC3)nc(N3CCCCC3)n2)cc1`: -1.4. Next, `N=c1c2c3c(sc2ncn1N)CCCC3`: 1.3; `COc1ccc(Cl)cc1NC(=O)CCN1CCOCC1`: -0.478; `CC(C)Cc1ccc(C(C)C(=N)N)cc1` (stereo not given): 0.737.
